Common to all, as to experiment: NCI-60 one-dose screen, 48 h (100 = growth as untreated, 0 = no growth, -100 = all killed)
Conditions in all cases: 10 µM unless noted

Experiment [1] concerns NCI-H23 lung.
The test system of experiment [2] is NCI-H226 lung.
For experiment [3], the system named is NCI-H322M lung.
The test system of experiment [4] is HOP-62 NSCLC.
Experiment [5] concerns NCI-H460 lung.
Experiment [6] relates to HOP-92 NSCLC.
For experiment [7], the system named is NCI-H522 lung.
In experiment [8] the test system is A549/ATCC NSCLC.
In experiment [9] the test system is 786-0 renal.
Experiment [10] deals with COLO 205 colon.
The test system of experiment [11] is DU-145 prostate.
Experiment [12] concerns K-562 leukemia.
For experiment [13], the system named is MALME-3M melanoma.
Experiment [14] concerns MDA-MB-231 breast.
Experiment [15] concerns RXF 393 renal.
Experiment [16] concerns SF-268 CNS.
The test system of experiment [17] is SF-295 CNS.
Experiment [18] has as its system SF-539 CNS.
For experiment [19], the system named is UACC-257 melanoma.
The test system of experiment [20] is M14 melanoma.

About 83,000 compounds went through this panel and 20% of them were active in at least one assay; those are over-represented in the sample as a whole.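 Activity criterion: percent growth below 10, measured after cells in 96-well plates were exposed to a single compound concentration for 48 hours.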 Unmarked numbers belong to inactive results. Activity calls are given as the source filed them.

On to `COc1ccc(-c2cn(Cc3ccc4c(Br)cc(Br)c(O)c4n3)nn2)cc1`, for which the growth in experiment [1] is 95.5%; in experiment [2], 101%; in [3], 100%; in experiment [4], 98.4%; in experiment [5], 105%; in [6] it was 80.3%. In addition, the growth in [7] was 58.5%; in experiment [8] it was 98.7%; in experiment [9], 104%; in experiment [10], 107%; in [11] it was 89.7%; in experiment [12], 39.1%. Moreover, the growth is 82.7% in experiment [13]; 93.9% in [14]; 91.8% in experiment [15]; 91.3% in experiment [16]; 104% in [17]; 101% in [18]. Moreover, the figures for the growth in experiment [19] and in experiment [20] were 87.9% and 83.3%, respectively.

Regarding `COc1ccc(NC(=O)CSc2oc(-c3ccccc3)nc2S(=O)(=O)c2ccc(Cl)cc2)c(OC)c1`, the growth in experiment [1] is 73%; in experiment [2] it was 1.45% (active); in experiment [3], 83%; in experiment [4] it was 51%; in [5] it was 44.7%; in experiment [6] it was 39.6%. Further, the growth is 41.4% in experiment [7]; 49.2% in experiment [8]; 35.7% in [9]; 83.1% in experiment [11]; 67.4% in [12]; 57.6% in experiment [13]. Moreover, the growth was 47.5% in experiment [14]; 16.3% in [15]; 47.1% in experiment [16]; 53.6% in experiment [17]; 0.354% (active) in experiment [18]; 40.7% in experiment [19]. Besides, the growth in experiment [20] is 77.3%.

Turning to `O=c1oc2ccccc2cc1-c1nn(-c2ccccc2)cc1/C=N/Nc1nc(-c2ccccc2)c(N=Nc2ccccc2)s1`, the growth in experiment [1] is 88.1%; in experiment [2], 99.5%; in experiment [3] it was 105%; in experiment [4], 71.6%; in [5] it was 73.5%; in experiment [6], 79.7%. In addition, the growth in experiment [7] was 41.5%; in experiment [8] it was 50.1%; in experiment [9], 90.7%; in [11] it was 76.8%; in [12] it was 21.7%; in experiment [13] it was 77%. Also, the growth in experiment [14] was 68.8%; in [15] it was 98.1%; in [16], 79.3%; in experiment [17], 70.9%; in experiment [18], 88.5%; in experiment [19] it was 86.5%. Moreover, the growth in experiment [20] is 45.4%.

As to `C#CCOc1cccc(Nc2c(Cl)c(CCl)nc3ccc(Oc4ccccc4)cc23)c1`, the growth is 64.2% in experiment [1]; 72.3% in [2]; 83.7% in [3]; 93.1% in [4]; 96.2% in experiment [5]; 64.2% in [6]. Besides, the growth in [7] is -6.45% (active); in [8], 90.7%; in [9] it was 17.7%; in experiment [11], 43.8%; in [12], 15%; in experiment [13] it was 68.4%. Further, the growth in experiment [14] was 33.2%; in [15] it was 78.6%; in experiment [16] it was 18.8%; in experiment [17], 88.7%; in experiment [18] it was 80.7%; in [19], 90%. In addition, in experiment [20], the growth is 47.7%.

In the case of `CC(C)c1nc(N(C)S(C)(=O)=O)nc(-c2ccc(F)cc2)c1/C=C/C(=O)C[C@@H](O)CC(=O)O`, the growth in experiment [1] is 99.8%; in experiment [2], 113%; in experiment [3], 90%; in experiment [4], 95.8%; in [5], 108%; in experiment [6] it was 84.2%. Also, the growth is 71.4% in [7]; 89.5% in experiment [8]; 106% in [9]; 102% in experiment [11]; 90.9% in experiment [12]; 109% in [13]. Further, the growth in experiment [14] was 110%; in experiment [15], 124%; in [16] it was 98.5%; in experiment [17], 103%; in experiment [18], 104%; in [19] it was 95.6%. The growth in [20] is 102%.

`Cc1ccc(NC(=O)c2ccc(Nc3ncnc4c3cnn4-c3cccc(F)c3)cc2)cc1`: the growth in experiment [1] is 99.6%; in experiment [2] it was 96.5%; in [3], 103%; in experiment [4], 94.7%; in [5], 102%; in experiment [6], 102%. In addition, the growth in [7] was 96%; in experiment [8], 99.9%; in [9], 95.8%; in experiment [11], 104%; in experiment [12], 96.3%; in [13], 101%. Moreover, the growth is 95.2% in experiment [14]; 92.5% in experiment [15]; 97.2% in [16]; 103% in experiment [17]; 101% in experiment [18]; 98% in experiment [19]. The growth in experiment [20] is 99%.

In the case of `CCCCC#Cc1c(I)n(C2OC(CO[Si](C)(C)C(C)(C)C)C3OC(C)(C)OC32)c(=O)[nH]c1=O` (centres undefined), the growth in experiment [1] is 78%; in [2], 88.2%; in [3] it was 84.3%; in experiment [4] it was 102%; in experiment [5] it was 107%; in [7], 79.9%. For the same compound, the growth in experiment [8] was 94%; in [9] it was 82.4%; in experiment [10], -59.1% (active); in [11], 74.1%; in [12] it was 36.3%; in experiment [13] it was 60.6%. Moreover, the growth was 79% in [14]; -56.4% (active) in [15]; 98.4% in [16]; 113% in experiment [17]; 88.1% in experiment [18]; 55.1% in experiment [19]. In addition, in experiment [20], the growth is 76%.
